# PubChem BioAssay (NCI)
# Compounds without any hit were thinned out: in the full panel of roughly 83,000, 20% have a hit.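 Assay: single dose, 48 h. Readout: percent growth (0 = no net growth; negative = cell death). Active: <10.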 Activity calls are given as the source filed them.
# Columns and labels:
# Assay in all cases: NCI-60 one-dose screen, 48 h (100 = growth as untreated, 0 = no growth, -100 = all killed)
# Conditions in all cases: 10 µM unless noted
# [1] = system: NCI-H23 lung
# [2] = system: NCI-H226 lung
# [3] = system: NCI-H322M lung
# [4] = system: HOP-62 NSCLC
# [5] = system: NCI-H460 lung
# [6] = system: 786-0 renal
# [7] = system: MDA-MB-231 breast
# [8] = system: SF-268 CNS
# [9] = system: M14 melanoma
# [10] = system: PC-3 prostate
# [11] = system: UACC-62 melanoma
# [12] = system: SK-MEL-28 melanoma
# [13] = system: SN12C renal
# [14] = system: UO-31 renal
# [15] = system: OVCAR-5 ovarian
# [16] = system: NCI/ADR-RES ovarian
# [17] = system: MDA-MB-435 melanoma
# [18] = system: SW-620 colon
# [19] = system: HCT-116 colon
# [20] = system: KM12 colon
Compound,growth [1],growth [2],growth [3],growth [4],growth [5],growth [6],growth [7],growth [8],growth [9],growth [10],growth [11],growth [12],growth [13],growth [14],growth [15],growth [16],growth [17],growth [18],growth [19],growth [20]
C[C@]12CC[C@H]3[C@@H](C[C@@H]4N=C(c5ccc(O)cc5)S[C@@]45C[C@H](O)CC[C@]35C)[C@@H]1CC[C@@H]2O,74.7% (inactive),110% (inactive),92.8% (inactive),46.7% (inactive),41.9% (inactive),8.35% (active),56.2% (inactive),48.6% (inactive),60.5% (inactive),49.5% (inactive),28.7% (inactive),53.3% (inactive),96.7% (inactive),9.33% (active),106% (inactive),76.8% (inactive),92% (inactive),71.7% (inactive),43.8% (inactive),60.8% (inactive)
O=C(CC1(O)C(=O)Nc2ccc(F)cc21)c1ccc(C(=O)NCC2CCC3(CC2)OOC2(CCCCC2)OO3)cc1 (centres undefined),34.9% (inactive),69.3% (inactive),94.6% (inactive),-14.4% (active),21.7% (inactive),-78.5% (active),41.5% (inactive),63.4% (inactive),83.9% (inactive),44.2% (inactive),73.4% (inactive),78.5% (inactive),51.4% (inactive),-81.7% (active),87.3% (inactive),80% (inactive),63.8% (inactive),61.1% (inactive),69.7% (inactive),32.5% (inactive)
O=C(CI)Nc1ccc(Br)cc1,32% (inactive),69.7% (inactive),95.4% (inactive),-62.7% (active),95.3% (inactive),91.3% (inactive),44.2% (inactive),75.8% (inactive),14.1% (inactive),87.3% (inactive),79.2% (inactive),109% (inactive),15.7% (inactive),-82.3% (active),94.9% (inactive),100% (inactive),52% (inactive),-86.7% (active),-69.9% (active),88.1% (inactive)
S=P(N1CCCCCC1)(N1CC1)N1CC1,102% (inactive),106% (inactive),121% (inactive),94.8% (inactive),107% (inactive),103% (inactive),96.4% (inactive),96.8% (inactive),103% (inactive),93.7% (inactive),98.3% (inactive),116% (inactive),96.2% (inactive),104% (inactive),107% (inactive),104% (inactive),109% (inactive),108% (inactive),99.8% (inactive),105% (inactive)
C[C@]12CCc3sc(-c4ccc(Cl)cc4)nc3C1=CC[C@@H]1[C@@H]2CC[C@]2(C)C(=O)CC[C@@H]12,71.3% (inactive),84.3% (inactive),82.6% (inactive),66% (inactive),72.5% (inactive),53.4% (inactive),64.3% (inactive),64.4% (inactive),97.6% (inactive),50% (inactive),51.1% (inactive),63.1% (inactive),65.9% (inactive),47.3% (inactive),98.2% (inactive),81.6% (inactive),75.7% (inactive),22.9% (inactive),52.3% (inactive),66.8% (inactive)
CC1(C)N=C(N)N=C(N)N1c1ccc(CCCCc2ccc(Cl)cc2S(=O)(=O)F)c(Cl)c1,25.6% (inactive),30.6% (inactive),34.2% (inactive),33.4% (inactive),8.45% (active),20.4% (inactive),27.4% (inactive),25.2% (inactive),18% (inactive),21.3% (inactive),22.5% (inactive),37.8% (inactive),23.4% (inactive),60.7% (inactive),31.4% (inactive),53.3% (inactive),19.6% (inactive),11.9% (inactive),14.9% (inactive),15.7% (inactive)
O=[N+]([O-])c1cccc([As]=[As]c2cccc([N+](=O)[O-])c2)c1 (centres undefined),-36.4% (active),-60.7% (active),-97.4% (active),-95.1% (active),-65.7% (active),-93% (active),-91.8% (active),-92.1% (active),-94.4% (active),-84.8% (active),-97.6% (active),-98.4% (active),-96% (active),-98.7% (active),-85.2% (active),-1.16% (active),-91.5% (active),-68.8% (active),-89.3% (active),-92.7% (active)
C=CC(O)CN1CC1CC (centres undefined),99% (inactive),105% (inactive),106% (inactive),101% (inactive),100% (inactive),107% (inactive),113% (inactive),106% (inactive),96.5% (inactive),98.1% (inactive),92.6% (inactive),105% (inactive),99% (inactive),86.3% (inactive),104% (inactive),97.4% (inactive),99.1% (inactive),92% (inactive),104% (inactive),106% (inactive)
Nc1cccc(CC(=O)Nc2ccc(S(=O)(=O)F)cc2)c1,99.7% (inactive),93.9% (inactive),104% (inactive),90.3% (inactive),102% (inactive),96.9% (inactive),94.4% (inactive),107% (inactive),90.7% (inactive),82.2% (inactive),90.5% (inactive),87.5% (inactive),100% (inactive),86.2% (inactive),98.5% (inactive),,89.8% (inactive),84.3% (inactive),96.9% (inactive),92.2% (inactive)
CN1CCN(C(=O)COc2ccc(/C=C3\CC4C5CC=C6CC(Cl)CCC6(C)C5CCC4(C)C3=O)cc2)CC1 (centres undefined),71.2% (inactive),77.2% (inactive),85.7% (inactive),96.7% (inactive),17.2% (inactive),70.2% (inactive),75.2% (inactive),73.2% (inactive),-13% (active),71.3% (inactive),90% (inactive),103% (inactive),79.7% (inactive),99.9% (inactive),99.7% (inactive),69.2% (inactive),56.6% (inactive),40.4% (inactive),34.6% (inactive),72.9% (inactive)
N#Cc1ncc(/N=C/c2ccc(N(CCCl)CCCl)cc2)s1,58.2% (inactive),-19.1% (active),121% (inactive),96.1% (inactive),22.7% (inactive),29% (inactive),94.5% (inactive),65.5% (inactive),86.8% (inactive),66.9% (inactive),32% (inactive),102% (inactive),55.9% (inactive),34.8% (inactive),100% (inactive),70.8% (inactive),87.8% (inactive),79.4% (inactive),71.6% (inactive),95.3% (inactive)
Nc1c(Br)cc2c3c(cccc13)-c1ccccc1-2,61.7% (inactive),89.3% (inactive),91.2% (inactive),82.9% (inactive),88.4% (inactive),94.9% (inactive),48.7% (inactive),87.7% (inactive),58.5% (inactive),47.4% (inactive),81.2% (inactive),99.7% (inactive),90.4% (inactive),42.4% (inactive),76.8% (inactive),83.4% (inactive),78.8% (inactive),90.4% (inactive),81.4% (inactive),57.4% (inactive)
CC(=O)N1N=C(c2ccccc2)CC1c1sc(N(CCCl)CCCl)nc1Cl (centres undefined),85.8% (inactive),89.1% (inactive),90.6% (inactive),90% (inactive),96.2% (inactive),99.7% (inactive),95.3% (inactive),94% (inactive),101% (inactive),88.1% (inactive),64.5% (inactive),108% (inactive),86.6% (inactive),80% (inactive),98.4% (inactive),99% (inactive),97.4% (inactive),96.8% (inactive),92.5% (inactive),95.8% (inactive)
O=[As]c1ccc(C(=O)c2ccc(Oc3ccccc3)cc2)cc1 (centres undefined),-77.5% (active),-85.5% (active),-79.1% (active),-98.3% (active),-31.9% (active),-99.6% (active),-98.4% (active),-89.2% (active),-94.1% (active),-61.4% (active),-98.1% (active),-96.3% (active),-98.4% (active),-84.6% (active),-95.4% (active),-52.4% (active),-52% (active),-82.6% (active),-99.2% (active),-87.2% (active)
C/C(=C\c1cc(C(F)(F)F)n(-c2ccc(N)cc2)n1)[C@@H]1C[C@@H]2O[C@]2(C)CCC[C@H](C)[C@H](O)[C@@H](C)C(=O)C(C)(C)[C@@H](O)CC(=O)O1,24.4% (inactive),38.9% (inactive),22.2% (inactive),19.2% (inactive),3.04% (active),8.49% (active),0.97% (active),6.48% (active),-14.3% (active),9.42% (active),26.8% (inactive),39.1% (inactive),23.1% (inactive),26.6% (inactive),14.7% (inactive),7.67% (active),-22.6% (active),26.5% (inactive),5.82% (active),5.68% (active)
Cc1ccc(N)cc1[As]=[As]c1cc(N)ccc1C (centres undefined),-56.4% (active),-93.2% (active),50.3% (inactive),14.9% (inactive),60.4% (inactive),-89.3% (active),-92.6% (active),-83.6% (active),-72.2% (active),-89.9% (active),-90.4% (active),-94.2% (active),-86.5% (active),-99.7% (active),-90.6% (active),53.8% (inactive),-89% (active),-57% (active),-79.4% (active),65.7% (inactive)
